In PubChem BioAssay AID1159580 (chemical genetic matrix, 2015):
Values joined by “and” are separate entries in the source; they are usually repeats but may differ in a detail not shown here. Equal entries are not always repeated. The whole screen tested about 5,500 compounds, of which about 2,000 (36%) were called active. Not shown: some 18% with an inconclusive outcome. Rule as the data show it: active = normalized growth mostly below about 0.91 (no sharp cut-off); inconclusive = no clear call, values can overlap the other calls; inactive = mostly above about 0.92. The list shows a part of the results.

Assay: chemical genetic growth profiling, strain panel (AID 1159580);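 also: tested at 20 µM; growth read once vehicle control cultures reached saturation at 30 °C; 1 = growth at the plate median or of vehicle wells; lower values mean less growth of the strain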
Details: S. cerevisiae deletion strains, growth OD

Measured: normalized growth

Nc1ccccc1C(=O)CC(N)C(=O)O (stereo not drawn)
inactive: locus YAL021C, strain ccr4, stronger effect = lower value 1.01 | locus YAL026C, strain drs2, stronger effect = lower value 1.01 | locus YAL030W, strain snc1, stronger effect = lower value 0.992 | locus YBL061C, strain skt5, stronger effect = lower value 1 | locus YBR009C, strain hhf1, stronger effect = lower value 1.01 | locus YBR021W, strain FUR4, stronger effect = lower value 1.06 | locus YBR023C, strain chs3, stronger effect = lower value 1 | locus YBR171W, strain sec66, stronger effect = lower value 0.99 | locus YBR229C, strain ROT2, stronger effect = lower value 1.01 | locus YBR231C, strain swc5, stronger effect = lower value 0.97 | locus YBR279W, strain paf1, stronger effect = lower value 1.01 | locus YCL011C, strain gbp2, stronger effect = lower value 1.01 | locus YCL016C, strain dcc1, stronger effect = lower value 1 | locus YCL029C, strain bik1, stronger effect = lower value 0.968 | locus YCL069W, strain vba3, stronger effect = lower value 1.01 | locus YCR088W, strain abp1, stronger effect = lower value 0.989 | locus YDL005C, strain med2, stronger effect = lower value 0.989 | locus YDL035C, strain GPR1, stronger effect = lower value 1.01 | locus YDL040C, strain nat1, stronger effect = lower value 0.989 | locus YDL074C, strain BRE1, stronger effect = lower value 0.968 | locus YDL101C, strain DUN1, stronger effect = lower value 0.995 | locus YDL134C, strain PPH21, stronger effect = lower value 1.07 | locus YDL185W, strain tfp1, stronger effect = lower value 0.947 | locus YDL192W, strain arf1, stronger effect = lower value 0.984 | locus YDR001C, strain nth1, stronger effect = lower value 0.99 | locus YDR069C, strain doa4, stronger effect = lower value 0.984 | locus YDR101C, strain arx1, stronger effect = lower value 0.956 | locus YDR137W, strain rgp1, stronger effect = lower value 0.998 | locus YDR150W, strain NUM1, stronger effect = lower value 0.997 | locus YDR159W, strain sac3, stronger effect = lower value 0.981 | locus YDR162C, strain NBP2, stronger effect = lower value 1.01 | locus YDR195W, strain ref2 0.94 | locus YDR297W, strain sur2, stronger effect = lower value 0.994 | locus YDR318W, strain mcm21, stronger effect = lower value 1.01 | locus YDR334W, strain swr1, stronger effect = lower value 0.99 | locus YDR335W, strain msn5, stronger effect = lower value 1 | locus YDR388W, stronger effect = lower value 0.994 | locus YDR392W, strain spt3, stronger effect = lower value 0.907 | locus YDR502C, strain sam2, stronger effect = lower value 1 | locus YEL003W, strain gim4, stronger effect = lower value 1.01 | locus YEL037C, strain rad23, stronger effect = lower value 1 | locus YEL061C, strain CIN8 (second series), stronger effect = lower value 0.992 | locus YEL061C, strain CIN8, stronger effect = lower value 1 | locus YER015W, strain faa2, stronger effect = lower value 1.01 | locus YER016W, strain bim1, stronger effect = lower value 0.996 | locus YER110C, stronger effect = lower value 0.975 | locus YER111C, strain swi4, stronger effect = lower value 0.998 | locus YER155C, strain BEM2 (second series), stronger effect = lower value 0.939 | locus YER155C, strain BEM2, stronger effect = lower value 0.997 | locus YER167W, strain BCK2, stronger effect = lower value 1.01 | locus YFR010W, strain ubp6, stronger effect = lower value 1.01 | locus YGL078C, strain dbp3, stronger effect = lower value 0.989 | locus YGL086W, strain mad1, stronger effect = lower value 0.954 | locus YGL167C, strain pmr1, stronger effect = lower value 0.997 | locus YGL173C, strain kem1, stronger effect = lower value 1 | locus YGL227W, strain vid30, stronger effect = lower value 0.996 | locus YGL240W, strain doc1, stronger effect = lower value 0.941 | locus YGL248W, strain PDE1, stronger effect = lower value 1.01 | locus YGL253W, strain hxk2, stronger effect = lower value 1.03 | locus YGR078C, strain PAC10, stronger effect = lower value 0.998 | locus YGR135W, strain pre9, stronger effect = lower value 1 | locus YGR229C, strain SMI1, stronger effect = lower value 1.01 | locus YGR252W, strain gcn5, stronger effect = lower value 1.17 | locus YHR013C, strain ard1, stronger effect = lower value 0.998 | locus YHR027C, strain rpn1, stronger effect = lower value 0.984 | locus YHR030C, strain SLT2, stronger effect = lower value 0.989 and 1.03 | locus YHR079C, strain IRE1 (second series), stronger effect = lower value 0.992 | locus YHR079C, strain IRE1, stronger effect = lower value 1.05 | locus YHR094C, strain hxt1, stronger effect = lower value 0.995 | locus YHR129C, strain ARP1, stronger effect = lower value 1.01 | locus YHR142W, strain chs7, stronger effect = lower value 0.995 | locus YHR200W, strain rpn10, stronger effect = lower value 0.995 | locus YIL066C, strain RNR3, stronger effect = lower value 1 | locus YIL073C, strain SPO22, stronger effect = lower value 0.986 | locus YIL125W, strain kgd1, stronger effect = lower value 0.993 | locus YIR030C, strain dcg1, stronger effect = lower value 0.997 | locus YJL092W, strain hpr5, stronger effect = lower value 1.01 | locus YJL095W, strain BCK1 (second series), stronger effect = lower value 0.993 | locus YJL095W, strain BCK1, stronger effect = lower value 0.998 and 1.02 | locus YJL115W, strain asf1, stronger effect = lower value 0.985 | locus YJL129C, strain trk1, stronger effect = lower value 1.03 | locus YJL134W, strain LCB3, stronger effect = lower value 0.991 | locus YJL154C, strain vps35, stronger effect = lower value 0.991 | locus YJL164C, strain tpk1, stronger effect = lower value 1.03 | locus YJL166W, strain qcr8, stronger effect = lower value 0.991 | locus YJL168C, strain set2, stronger effect = lower value 0.985 | locus YJL187C, strain SWE1 (second series), stronger effect = lower value 0.992 | locus YJL187C, strain SWE1, stronger effect = lower value 1.02 | locus YJR043C, strain POL32, stronger effect = lower value 1.01 | locus YJR066W, strain TOR1, stronger effect = lower value 0.952 | locus YJR075W, strain HOC1, stronger effect = lower value 0.995 | locus YKL009W, strain mrt4, stronger effect = lower value 0.964 | locus YKL068W, stronger effect = lower value 0.975 | locus YKL085W, strain MDH1 (second series), stronger effect = lower value 0.983 | locus YKL085W, strain MDH1, stronger effect = lower value 0.983 | locus YKL160W, strain elf1, stronger effect = lower value 1.02 | locus YKL190W, strain CNB1, stronger effect = lower value 1.01 | locus YKR001C, strain vps1, stronger effect = lower value 0.959 | locus YKR026C, strain gcn3, stronger effect = lower value 0.992 | locus YKR091W, strain srl3, stronger effect = lower value 0.991 | locus YLL001W, strain dnm1, stronger effect = lower value 1 | locus YLL026W, stronger effect = lower value 0.994 | locus YLL041C, strain sdh2, stronger effect = lower value 0.998 | locus YLR027C, strain aat2, stronger effect = lower value 1.01 | locus YLR039C, strain RIC1, stronger effect = lower value 0.91 | locus YLR058C, strain SHM2, stronger effect = lower value 1.01 | locus YLR102C, strain apc9, stronger effect = lower value 0.984 | locus YLR113W, strain HOG1, stronger effect = lower value 1.02 | locus YLR221C, strain rsa3, stronger effect = lower value 0.987 | locus YLR258W, strain gsy2, stronger effect = lower value 1.01 | locus YLR262C, strain YPT6 (second series), stronger effect = lower value 1 | locus YLR262C, strain YPT6, stronger effect = lower value 0.896 | locus YLR268W, strain sec22, stronger effect = lower value 0.957 | locus YLR320W, strain mms22, stronger effect = lower value 0.983 | locus YLR330W, strain CHS5, stronger effect = lower value 0.989 | locus YLR342W, strain FKS1 (second series), stronger effect = lower value 1.02 | locus YLR342W, strain FKS1, stronger effect = lower value 0.992 | locus YLR357W, strain rsc2, stronger effect = lower value 0.984 | locus YLR370C, strain arc18, stronger effect = lower value 0.992 | locus YLR371W, strain rom2, stronger effect = lower value 0.984 | locus YLR384C, strain iki3, stronger effect = lower value 0.972 | locus YLR418C, strain cdc73, stronger effect = lower value 1.06 | locus YML016C, strain PPZ1, stronger effect = lower value 0.989 | locus YML032C, strain rad52, stronger effect = lower value 1.02 | locus YML120C, strain ndi1, stronger effect = lower value 1 | locus YML124C, strain tub3, stronger effect = lower value 0.994 | locus YMR058W, strain fet3, stronger effect = lower value 1 | locus YMR078C, strain ctf18, stronger effect = lower value 0.98 | locus YMR125W, strain sto1, stronger effect = lower value 1.02 | locus YMR129W, stronger effect = lower value 1 | locus YMR205C, strain PFK2, stronger effect = lower value 1.02 | locus YMR223W, strain ubp8, stronger effect = lower value 0.995 | locus YMR231W, strain pep5, stronger effect = lower value 0.996 | locus YMR263W, strain SAP30, stronger effect = lower value 0.995 | locus YMR307W, strain GAS1, stronger effect = lower value 1.16 | locus YNL067W, strain RPL9B, stronger effect = lower value 0.998 | locus YNL071W, strain lat1, stronger effect = lower value 1 | locus YNL153C, strain GIM3, stronger effect = lower value 0.988 | locus YNL183C, strain NPR1, stronger effect = lower value 0.965 | locus YNL209W, strain ssb2, stronger effect = lower value 1 | locus YNL233W, strain BNI4, stronger effect = lower value 0.993 | locus YNL248C, strain rpa49, stronger effect = lower value 0.914 | locus YNL250W, strain rad50, stronger effect = lower value 0.935 | locus YNL271C, strain bni1, stronger effect = lower value 0.984 | locus YNL298W, strain CLA4, stronger effect = lower value 0.991 | locus YNL307C, strain MCK1, stronger effect = lower value 0.982 | locus YNL322C, strain KRE1 (second series), stronger effect = lower value 1 | locus YNR049C, strain mso1, stronger effect = lower value 1.02 | locus YNR052C, strain pop2, stronger effect = lower value 1.02 | locus YOL006C, strain TOP1, stronger effect = lower value 0.831 | locus YOL012C, strain htz1 0.879 | locus YOL147C, strain pex11, stronger effect = lower value 0.991 | locus YOR001W, strain rrp6, stronger effect = lower value 0.972 | locus YOR061W, strain CKA2, stronger effect = lower value 0.992 | locus YOR069W, strain VPS5, stronger effect = lower value 0.993 | locus YOR070C, strain gyp1, stronger effect = lower value 1 | locus YOR080W, strain dia2, stronger effect = lower value 1 | locus YOR083W, strain WHI5, stronger effect = lower value 1.02 | locus YOR106W, strain vam3, stronger effect = lower value 1.02 | locus YOR136W, strain idh2, stronger effect = lower value 0.972 | locus YOR144C, strain elg1, stronger effect = lower value 0.996 | locus YOR184W, strain ser1, stronger effect = lower value 0.978 | locus YOR231W, strain MKK1, stronger effect = lower value 1.04 | locus YOR265W, strain rbl2, stronger effect = lower value 1 | locus YOR270C, strain vph1, stronger effect = lower value 1.04 | locus YOR290C, strain snf2, stronger effect = lower value 0.994 | locus YOR316C, strain cot1, stronger effect = lower value 0.994 | locus YPL051W, strain arl3, stronger effect = lower value 1 | locus YPL078C, strain atp4, stronger effect = lower value 1.01 | locus YPL106C, strain sse1, stronger effect = lower value 0.966 | locus YPL240C, strain hsp82, stronger effect = lower value 0.992 | locus YPL241C, strain CIN2, stronger effect = lower value 1.01 | locus YPL256C, strain CLN2, stronger effect = lower value 1.04 | locus YPR119W, strain clb2, stronger effect = lower value 0.985 | locus YPR141C, strain kar3, stronger effect = lower value 0.992 | locus YPR163C, strain tif3, stronger effect = lower value 0.986 | locus YPR167C, strain met16, stronger effect = lower value 0.996 | strain wtn01, stronger effect = lower value 0.94
